IMPase inh: cell-permeable inhibitors of inositol monophosphatase (IMPase); inhibition (IP1 accumulation), % at 46.1 µM; AID 901; CHO-M1 cells, IP1 accumulation, HTRF TR-FRET ratio; 120,000 tested, under 10 active; active means well fitted curve in the direction sought with a large enough effect in the signal ratio, not every such curve was filed as active; inconclusive means small, poorly fitted or top-dose-only effect, or a change in a side signal; inactive means no such curve, though single readings can be large or run the other way; the % refers to the signal ratio;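 further: cells stimulated with carbachol in lithium chloride buffer; plate controls were DMSO basal wells for no effect and reference inhibitor wells for full effect; higher means more IMPase inhibition seen as more IP1 and lower FRET ratio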
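Carbachol-driven Gq signalling in CHO-M1 cells (2000/well) generates IP1. Compounds that block IMPase raise IP1 and so reduce the FRET signal from Eu-anti-IP1 and d2-IP1 after a 10 min room-temperature lysis.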
ALDH1A1 block: blocks purified human ALDH1A1 activity; 220,000 compounds, 7.3% hits; Purified ALDH1A1, NADH fluorescence, propionaldehyde substrate; P00352; AID 1030; Potency, µM (titrated, usually from 75.3 µM), for inactives: at the highest dose activity, negative = inhibition, most hits filed as inhibitors;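 further: potency means the concentration at half of the fitted maximal effect; plate controls were no enzyme wells and a reference inhibitor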
Target sequence (P00352 whole entry, looked up): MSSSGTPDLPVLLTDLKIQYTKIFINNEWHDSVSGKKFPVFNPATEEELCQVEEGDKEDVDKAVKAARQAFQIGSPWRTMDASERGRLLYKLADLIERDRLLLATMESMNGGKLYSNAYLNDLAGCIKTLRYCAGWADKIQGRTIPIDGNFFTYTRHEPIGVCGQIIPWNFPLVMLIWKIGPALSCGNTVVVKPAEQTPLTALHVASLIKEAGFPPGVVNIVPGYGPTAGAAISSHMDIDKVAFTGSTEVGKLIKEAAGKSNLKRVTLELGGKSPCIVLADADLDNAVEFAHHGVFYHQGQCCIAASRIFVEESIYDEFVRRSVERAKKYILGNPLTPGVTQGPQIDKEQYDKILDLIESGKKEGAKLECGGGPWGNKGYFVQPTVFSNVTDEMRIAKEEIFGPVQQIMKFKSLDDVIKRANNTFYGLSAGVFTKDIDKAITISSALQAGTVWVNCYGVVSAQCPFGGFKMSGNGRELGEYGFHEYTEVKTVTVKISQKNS
HPGD block: blocks human HPGD enzyme activity; P15428; purified HPGD, NADH fluorescence kinetic, PGE2 substrate; Potency, µM, for the others: at the top dose activity change, negative = inhibition, usual class: inhibitors; 150,000 compounds, 4.3% hits; AID 894; further: potency means the concentration at half of the fitted maximal effect
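20 nM HPGD preincubated 15 min at room temperature with compound in 50 mM Tris-HCl pH 8, 0.01% Tween 20. Started with 1 mM NAD+ and 30 uM prostaglandin E2; NADH fluorescence (360/450 nm) read 5 times over 30-s intervals, last minus first.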
Starred values were filed as active, the others as inactive; ? = inconclusive; · = no result shown; [ ] = remark or other dose. Only some compounds are listed: those with a hit (about 9% of all), similar ones and a draw of the others. Unless noted, the call rests on the fitted dose curve; in most records, active means well fitted inhibition curve with a large enough effect (not every such curve was filed as active); inconclusive means small, poorly fitted or top-dose-only effect, or another doubt; inactive means no such curve, though single readings can be large or run the other way. Unless noted, on the % scale 0 is the no-effect control and ±100 the full control effect.

SMILES | IMPase inh | ALDH1A1 block | HPGD block
COc1ccccc1C(=O)NCCc1c(C)[nH]c2c(C)ccc(F)c12 | · | 8.3% | ·
COc1ccc(NS(=O)(=O)c2cc(Cl)ccc2Cl)cc1S(=O)(=O)N1CCCCC1 | · | -5.8% | ·
O=C(O)CSc1cccc[n+]1[O-] | 16.1 | 0.8% | 3.7%
Cn1c(=O)c2c(nc(CN3CCN(c4ccccc4)CC3)n2CCN2CCOCC2)n(C)c1=O | -12.7 | ? | 1.8%
Oc1ccc2c(c1)C1CCCC1(N1CCOCC1)O2 (stereo not given) | 4.1 | 17.8µM* | ?
Cc1ccc(OCC(=O)N2CCN(C(=O)c3ccco3)CC2)cc1 | · | -8.3% | ·
O=C(CCNC(=O)c1ccccc1Cl)Nc1cccc(C(F)(F)F)c1 | · | 1.6% | -1.4%
O=C(c1ccc(S(=O)(=O)N2CCCCCC2)cc1)N1CCN(c2ccccn2)CC1 | 10.7 | 12.6µM* | -17.8%
N#CC1=C(SCC(=O)NC2CCCCC2)NC(=O)CC1c1ccco1 (stereo not given) | -3.2 | 11.2µM* | -17.2%
COc1ccc(S(=O)(=O)N(Cc2cc3cc(C)ccc3[nH]c2=O)CC2CCCO2)cc1 (stereo not given) | 4.0 | 8.91µM* | 49.9%
CS(=O)(=O)Nc1ccc(Br)cc1C(=O)c1ccccc1 | -2.2 | 21.5% | -15.6%
Cc1ccc(-c2[nH]c(=S)[nH]c(=O)c2C#N)cc1 | · | -7.9% | ·
Cc1c(C=O)c2ccccc2n1CC(=O)NCc1ccc2c(c1)OCO2 | · | -2.3% | ·
COc1ccc(N=C(C)C2=C(O)CSC2=O)cc1 | 2.6 | ? | -14.6%
COc1ccc(-c2nc(-c3ccccn3)nc(N3CCN(C)CC3)c2C#N)cc1 | · | 14.1µM* | ·
S=c1[nH]nc(C2CCCCC2)n1/N=C/c1cccs1 | 2.5 | 22.4µM* | 12.6µM*
C=CCN(CC=C)S(=O)(=O)c1ccc(NC(=S)NC(=O)c2ccco2)cc1 | 22.2 | 22.4µM* | -14.1%
CC(=O)NCCc1nc2ccccc2n1Cc1ccccc1 | 6.5 | 0.9% | -7.1%
CCOC(=O)c1cnc(SCC(=O)Nc2sc(C)c(C)c2C#N)nc1N | 0.9 | 31.6µM* | -6.4%
CCOc1ccc(-n2c(N)c(C(=O)NCc3cccnc3)sc2=S)cc1 | 6.4 | ? | 35.5µM*
Cc1c(N=C2N=C(NC(=O)Nc3ccc(Cl)cc3)c3ccccc32)c(=O)n(-c2ccccc2)n1C | · | 11.4% | ·
COc1ccc(S(=O)(=O)N(CC(=O)NC2CC2)C2CCCCC2)cc1Cl | 21.7 | 8.91µM* | -5.9%
COCCn1c(=O)c(-c2cc(F)cc(F)c2)nc2cnc(N(C)C)nc21 | · | 1.9% | ·
CC1CCCN(Cc2nc3c(c(=O)n(C)c(=O)n3C)n2CCc2ccccc2)C1 (stereo not given) | 8.4 | -4.9% | 6.8%
Cc1ccc(NC(=O)COC(=O)CCc2nc3ccccc3c(=O)[nH]2)cc1Cl | · | -0.7% | ·
SMILES | IMPase inh | ALDH1A1 block | HPGD block
O=C(c1cccc(-c2nnc(-c3ccccc3)o2)c1)N1CCCCC1 | 2.7 | ? | 7.94µM*
CCN(CC)c1ccc(/C=C(/C#N)C(=O)NC(C)C)o1 | · | 10µM* | ·
CC1(OC(=O)c2ccc(Cl)nc2)C(=O)C=c2cc(-c3ccsc3)ncc2=C1OC(=O)C1CCCC1 (stereo not given) | · | 7.3%[13.5 µM] | -7.5%
O=C(Cc1cccc(C(F)(F)F)c1)NCc1ccc(Cl)cc1Cl | 7.3 | 1.8% | -15.2%
CCOC(=O)c1ccc(N/C=C\C(=O)c2cccc(OC)c2)cc1 | · | ? | -14.7%
CCOC(=O)C1=C(c2ccccc2)c2cc(OC)ccc2OC1C(=O)OCC (stereo not given) | · | ? | -10.2%
COc1ccccc1N1CCN(CCc2n[nH]c(=S)n2-c2ccccc2)CC1 | 11.4 | -12.2% | -19.1%
Cc1ccc(N2CCN(C(=O)c3cc4cc5ccc(C)cc5nc4s3)CC2C)cc1 (stereo not given) | 1.2 | · | ·
COCCNC(=O)C1(CC(C)C)C=CCN1C(=O)OC (stereo not given) | · | 2.9% | -5.6%
O=C(COc1ncnc2sccc12)Nc1ccc2c(c1)OCCO2 | 1.2 | -5.1% | -8.4%
COC(=O)N1CCC[C@@]2(CCN(c3ccncc3)C2)C1 | · | 1.8% | -1.1%
COc1cccc(C(=O)/C=C/Nc2cc(C)ccc2O)c1 | 13.6 | 25.1µM* | ?
COc1ccc(C2(O)CCN(C(=O)c3ccc4c(c3)OCO4)CC2)cc1 | 16.0 | -13.4% | -6.0%
C=CCN(c1cccc(C(F)(F)F)c1)S(=O)(=O)c1cccc(C(=O)OCC(=O)NCCC)c1 | 13.2 | -0.1% | ·
CN1CCN(c2nc(-c3cccnc3)nc3ccccc23)CC1 | 7.4 | -0.7% | -12.5%
Cc1nnc(SCC(=O)NNC(=O)CC#N)[nH]c1=O | 2.9 | -2.1% | -2.4%
CCOC(=O)CN1CC23C=CC(O2)C(C(=O)NCc2ccc(C)cc2)C3C1=O (stereo not given) | 3.9 | -2.6% | 15.8µM*
S=c1[nH]nc(COc2ccc3c(c2)OCO3)n1-c1ccccc1 | 5.2 | 14.1µM* | 25.1µM*
COCCCn1c(=N)c(S(=O)(=O)c2ccccc2)cc2c(=O)n3cccc(C)c3nc21 | 2.1 | · | ·

High-throughput results as filed in PubChem.
